Experimental data taken from PubChem BioAssay AID1851 (National Center for Advancing Translational Sciences (NCATS), 2009).
Values joined by “and” are separate entries in the source; they are usually repeats but may differ in a detail not shown here. Identical values can stand only once. Screen size: about 16,000 compounds; about 5,700 (36%) were called active. About 24% were inconclusive and are not listed. The list shows a part of the results. Unmarked numbers belong to inactive results. Calls follow the shape of the dose curve; as a rule, active = well fitted curve in the direction sought with a large enough effect; inconclusive = small, poorly fitted or top-dose-only effect, or effect the other way; inactive = no such curve, though single readings can be large or run the other way.

These molecules were tested against Cytochrome P450 1A2 (Homo sapiens) (UniProt P05177) (assay: Cytochrome panel assay with activity outcomes). Settings: recombinant CYP, pro-luciferin dealkylation, luminescence, p450-cyp1a2; series mostly up to 57.1 µM; activity, negative = inhibition: at the top concentration.
Chain of Cytochrome P450 1A2 (Homo sapiens) (P05177 whole entry, looked up): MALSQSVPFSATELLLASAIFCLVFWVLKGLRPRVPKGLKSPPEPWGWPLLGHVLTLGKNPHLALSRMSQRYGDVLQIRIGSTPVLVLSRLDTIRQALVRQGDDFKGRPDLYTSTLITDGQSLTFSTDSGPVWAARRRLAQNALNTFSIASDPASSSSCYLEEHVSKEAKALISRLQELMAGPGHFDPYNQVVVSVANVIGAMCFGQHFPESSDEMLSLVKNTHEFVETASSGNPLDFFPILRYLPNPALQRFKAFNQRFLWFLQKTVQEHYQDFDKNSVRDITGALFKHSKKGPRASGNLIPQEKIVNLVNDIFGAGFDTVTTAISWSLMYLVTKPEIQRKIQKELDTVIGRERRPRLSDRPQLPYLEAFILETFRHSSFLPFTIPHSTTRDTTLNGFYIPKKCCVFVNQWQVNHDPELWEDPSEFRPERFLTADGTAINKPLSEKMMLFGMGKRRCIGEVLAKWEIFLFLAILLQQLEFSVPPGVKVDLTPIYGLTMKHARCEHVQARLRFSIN
% is scaled to controls: 0 for no effect and ±100 for the full control effect.

Row | Structure (SMILES) | activity, negative = inhibition | AC50
1 | Cc1cc(=O)oc(C)c1C(=O)Nc1ccc(Cl)cn1 | -24.2% | –
2 | COc1cccc(C2NC(c3cccc(OC)c3O)C(C)C(=O)C2C)c1O (configuration not stated) | -27.3% | –
3 | COC(=O)[C@@]1(Cc2ccccc2)[C@H]2c3cc(C(=O)N4CCCC4)n(CCc4ccccn4)c3C[C@H]2CN1C(=O)c1ccccc1 | -11.2% | –
4 | CSc1nc(N)nc(SCC(=O)Nc2ccc(Cl)cc2)c1C#N | – | 0.891 µM (active)
5 | COCCNC(=O)c1cn(Cc2c(F)cccc2Cl)nn1 | 0.621% | –
6 | NC(=O)C(=O)O | 0.732% | –
7 | Nc1c(S(N)(=O)=O)cc(S(N)(=O)=O)cc1S(N)(=O)=O | -11.6% [at 11.4 µM] | –
8 | CC(=O)N1N=C(c2cccc([N+](=O)[O-])c2)OC1c1ccc(Cl)cc1Cl (configuration not stated) | – | 2.51 µM (active)
9 | Cc1cc(NC(=S)Nc2ccccc2)ccc1Br | – | 5.62 µM (active)
10 | CCc1ccc(-c2ccc(C(=O)C(F)(F)F)[nH]2)cc1 | – | 1.12 µM (active)
11 | O=c1c(-c2ccc(F)cc2)nc2cnc(N3CCOCC3)nc2n1C[C@H]1CCCO1 | – | 1.58 µM (active)
12 | COc1ccccc1N1CCN(CCCCNC(=O)c2ccc3ccccc3c2)CC1 | -12.9% [at 25.6 µM] | –
13 | CC(=C\C(=O)O)/C(=C/c1ccccc1)C(=O)O | -20.1% | –
14 | O=C(Cc1ncc(C(F)(F)F)cc1Cl)Nc1cccc(Br)c1 | – | 17.8 µM (active)
15 | C/C(CCC(=O)OC[C@@H]1O[C@H](C#Cc2ccccc2)C=C[C@@H]1Oc1ccc(C)cc1)=N/O[C@@H](C)c1cn([C@H](CO)Cc2ccccc2)nn1 | -3.36% [at 11.4 µM] and -0.528% [at 11.4 µM] | –
16 | CO/N=C1/c2cc(OC)ccc2O[C@@H](c2cccc(OC)c2)[C@H]1O | -7.77% [at 11.4 µM] | –
17 | COC(=O)CN1C(=O)S/C(=C/c2ccc(N3CCCCC3)o2)C1=O | – | 0.891 µM (active)
18 | COc1cc2c3cc1Oc1c(OC)c(OC)cc4c1[C@@H](Cc1ccc(O)c(c1)Oc1ccc(cc1)C[C@@H]3N(C)CC2)CN(C)C4 | -11.1% [at 11.4 µM] | –
19 | CCC/C=C(\CCC)C(NS(=O)(=O)c1ccc(C(F)(F)F)cc1)c1ccc(-c2ccccc2)cc1 (configuration not stated) | -18% | –
20 | CCCC[C@@H]1C[C@H]1C(NC(=O)c1ccccc1)c1ccc(Cl)cc1 (some centres not stated) | – | 1 µM (active)
21 | Cc1ccc(-n2ncc3c2ncn2nc(-c4ccco4)nc32)c(C)c1 | -23.9% | –
22 | C=C(C)[C@@H]1CC=C(C(=O)O)CC1 | -6.61% | –
23 | CC(=O)OC[C@@H]1O[C@@H](O/N=C2/C[C@@H](O)[C@@H](O)[C@@H]3[C@@H]4C(=O)N(Cc5ccccc5)C(=O)[C@H]4CC[C@H]23)[C@H](OC(C)=O)[C@H](OC(C)=O)[C@@H]1OC(C)=O | -1.74% [at 11.4 µM] | –

Row | Structure (SMILES) | activity, negative = inhibition | AC50
24 | NCc1ccc(C(=O)O)cc1 | -4.79% [at 2.29 µM] | –
25 | CC(=O)NC1(c2cccc(F)c2)CCN(CC(=O)NC(C)C)CC1 | 21.3% | –
26 | CCN(CC)CC[n+]1ccc2c(C)c3[nH]c4ccc(O)cc4c3c(C)c2c1 | – | 3.16 µM (active)
27 | CN(C)c1ccc(-c2cncnc2Nc2ccccc2)cc1 | – | 0.398 µM (active)
28 | COc1cc(CC(=O)O)c(C(C)=O)cc1OC | -23% | –
29 | COC(=O)[C@@]1(Cc2ccc(OC)cc2)[C@@H]2C(=CC(=O)[C@H]2CC(=O)C(=O)N2CCCC2)CN1C(=O)c1ccccc1 | -15.6% | –
30 | CC(=O)c1cc2c(cc1NC(=O)CCCC(=O)O)OCO2 | -28% | –
31 | Cc1ccc(Nc2nc(-c3c(C)nc4ncccn34)cs2)cc1 | – | 3.16 µM (active)
32 | O/N=C/c1ccccc1OCc1ccc(Cl)cc1 | – | 2.24 µM (active)
33 | O=c1oc2cc(N=Cc3ccc4c(c3)OCO4)ccc2c2ccccc12 | – | 0.00794 µM (active)
34 | O=C(O)c1ccccc1-c1ccccc1C(=O)Nc1ccc2c(c1)Cc1ccccc1-2 | -7.14% [at 2.29 µM] | –
35 | CCC(C)NC(=O)C1c2cc(OC)c(OC)cc2C(=O)N(C)C1c1cccs1 (configuration not stated) | -7.16% | –
36 | O=C1CSC2(CCN(CCCN3c4ccccc4Sc4ccc(Cl)cc43)CC2)N1 | – | 3.16 µM (active)
37 | Cc1nc(C(=O)Nc2cccc(Cl)c2Cl)nn1-c1cc(OC(C)C)c(Cl)cc1Cl | -8.72% | –
38 | COc1ccccc1NC(=O)CC1COc2ccccc2O1 (configuration not stated) | – | 7.08 µM (active)
39 | Clc1ccc2c(c1)C(c1cccs1)=NNC(c1cccnc1)=N2 | – | 3.16 µM (active)
40 | CCOC(=O)c1c(C)nc2c(c1-c1ccccc1)C(=O)CC(C)(C)C2 | – | 14.1 µM (active)
41 | CCS(=O)(=O)N1CCCC(C(=O)NCCCOC(C)C)C1 (configuration not stated) | -11.6% | –
42 | CCN(CC)c1ncnc2c1sc1nc(C)cc(C)c12 | – | 1.41 µM (active)
43 | CC(=O)Nc1ccc(NC(=O)C/C(C)=N/NC(=O)C(=O)N2CCCC2)cc1 | 1.33% | –
44 | COc1ccc(NC(=O)CCOc2ccccc2)cc1 | – | 3.55 µM (active)
45 | Cc1cccc(C)c1NC(=O)[C@H](C)N | -13.8% [at 25.6 µM] | –
46 | Cc1cccc(Cc2c(C)nc3nc(SCC(=O)NCc4ccco4)nn3c2C)c1 | -0.503% | –

Row | Structure (SMILES) | activity, negative = inhibition | AC50
47 | CC(=O)c1cc(C)ccc1OC(=O)CCN1C(=O)C2C3c4ccccc4C(c4ccccc43)C2C1=O (configuration not stated) | – | 15.8 µM (active)
48 | C#CCCCO/N=C1/C[C@@H](O)[C@@H](O)[C@@H]2[C@@H]3C(=O)N(C[C@@H]4CCCO4)C(=O)[C@H]3CC[C@H]12 | -2.74% [at 11.4 µM] | –
49 | O=[n+]1c2c(n([O-])c3cc(F)c(F)cc31)CCCC2 | – | 14.1 µM (active)
50 | COc1ccc2c(c1)CCc1sc(NC(=O)c3ccc(C)cc3)nc1-2 | – | 4.47 µM (active)
51 | CCc1cccc2c(C=C(C#N)C#N)cn(CC(=O)N3CCCCC3)c12 | -14.5% | –
52 | CCNC(=S)NNC(=O)CCn1c2ccccc2c2ccccc21 | – | 2.82 µM (active)
53 | CN(C)Cc1cc(O)c(O)c(CN(C)C)c1 | -8.6% [at 11.4 µM] | –
54 | OC(COc1ccc(OCC(O)CN2CCCCCC2)cc1)CN1CCCCCC1 (configuration not stated) | 4.84% | –
55 | c1ccc(CNc2ncnc3ccc(-c4cccnc4)cc23)cc1 | – | 0.126 µM (active)
56 | Nc1nc(SCC(=O)Nc2ccccc2Sc2ccc(Cl)cc2)n[nH]1 | 9.65% | –
57 | CC(C)c1ccc(/C(C(=O)O)=C(\O)C(=O)O)cc1 | -18.6% [at 11.4 µM] | –
58 | CCOC(=O)C1=C(C)Nc2ncnn2C1c1cccnc1 (configuration not stated) | -18.6% | –
59 | NCCC(=O)O | -20.8% | –
60 | Cc1ccc(Nc2nc(Cl)nc(N(C)C#N)n2)cc1 | – | 3.55 µM (active)
61 | O=C(c1cc(C(F)(F)F)cc(C(F)(F)F)c1)N1CCC2(CC1)CN(c1ccccc1)C2 | -15.7% | –
62 | O=c1cc(CSc2ccccc2)[nH]c(=S)[nH]1 | -15.1% | –
63 | N#Cc1cccc(NC(=O)N2CCC3(CC2)CCN(C(=O)c2ccco2)CC3)c1 | -19.1% | –
64 | COc1ccc(OC)c2[nH]c(=O)c(CCNC(=O)COc3ccccc3)cc12 | – | 11.2 µM (active)
65 | O=C(NCC1CCCO1)C1CCC(=O)N1CCc1ccccc1 (configuration not stated) | -5.31% | –
66 | CN1CCc2c(cc(O)c(O)c2Cl)[C@H](c2cccc(Cl)c2)C1 | -4.23% | –
67 | CCc1ccc(C(=O)COC(=O)c2cccc(N3C(=O)c4c(C)nc5ccccc5c4C3=O)c2)cc1 | -14.4% | –
68 | CSc1nsc(SC)c1NC(=O)Nc1ccccn1 | – | 2.51 µM (active)
69 | COc1cc(NC(=S)NC(=O)c2c(OC)cccc2OC)ccc1NC(=O)c1cccs1 | -10.4% | –

Row | Structure (SMILES) | activity, negative = inhibition | AC50
70 | O=C(O)/C=C\c1c2ccc(=O)c(O)c-2oc2c(O)c(O)ccc12 | -19.8% [at 2.29 µM] | –
71 | CC1(C)NC(=O)N(c2ccc([N+](=O)[O-])c(C(F)(F)F)c2)C1=O | – | 3.16 µM (active) and 2.51 µM (active)
72 | CCOc1cc2c(C)cc(=O)oc2cc1Cl | – | 0.501 µM (active)
73 | c1ccc(Nc2ncnc3ccc(-c4ccoc4)cc23)cc1 | – | 1.58 µM (active)
74 | CCCCCCCCCCCCCCCC(=O)NC[C@@H](COP(=O)([O-])OCC[N+](C)(C)C)OCC | -4.69% | –
75 | CN(C)C=Nc1ccc2nn(-c3ccccc3)nc2c1 | – | 0.708 µM (active)
76 | NCCNc1ncnc2ccc(Cl)cc12 | – | 1 µM (active)
77 | CCOC(=O)C1CCCN(C/C=C/c2ccccc2[N+](=O)[O-])C1 (configuration not stated) | – | 4.47 µM (active)
78 | COC(=O)/C=C\CCc1coc(/C=C\CNC(=O)OC)n1 | 2.69% [at 11.4 µM] | –
79 | c1cnc(N2CCN(Cc3ccc4c(c3)OCO4)CC2)nc1 | – | 6.31 µM (active) and 3.16 µM (active) and 2 µM (active)
80 | O=C(Cn1cnc([N+](=O)[O-])c1)NCc1ccc(F)cc1 | 2.97% | –
81 | COc1cc([C@H](O)CO)ccc1O | -7.89% | –
82 | O=C(O)/C=C\c1cnc[nH]1 | -4.95% | –
83 | Cc1ccccc1C1C(C#N)=C2N=C(N)c3c(sc4c3CCCCC4)N2C2=C1C(=O)CC(C)(C)C2 (configuration not stated) | -4.46% | –
84 | Clc1ccc(/C=N/Nc2nnc(-c3ncc[nH]3)c3ccccc23)cc1 | – | 0.2 µM (active)
85 | Cc1ccc(Sc2c([N+](=O)[O-])ncn2C)cc1 | -2.64% | –
86 | CNC(=O)NC(=S)NC(=O)c1ccc(OC)cc1 | – | 10 µM (active)
87 | COCCNc1nc(-c2c(C)noc2C)nc2ccccc12 | – | 0.126 µM (active)
88 | CC1(C)Cc2c(sc3nc(-c4ccccc4)n(N)c(=O)c23)CO1 | – | 7.08 µM (active)
89 | Cc1ccn2c(NC(=O)c3ccccc3)c(-c3cccs3)nc2c1 | – | 22.4 µM (active)
90 | O=C1CCCC=C1[C@H](CCc1ccccc1)OC(=O)c1ccc(Br)cc1 | -1.62% [at 11.4 µM] | –
91 | COCC(=O)N1CCC2(CCN(Cc3ccccc3OC)CC2)CC1 | 13.3% | –
92 | COc1ccc2[nH]cc(CCNc3ncnc4ccc(-c5ccc6c(c5)OCO6)cc34)c2c1 | – | 0.631 µM (active)
